The sample as a whole holds a higher share of hits than the screen did.
ST2 inh = inhibitors of human ST2 (IL1RL1) binding to IL-33. inhibition, % for hits at 17 µM. AlphaLISA ST2-Fc/biotin-IL-33 interaction, 1 h. AID 1259354. hit rate 2.3% among 78,000. Q01638; in the data active = inhibition above about 30%
Target sequence (Q01638 whole entry, looked up): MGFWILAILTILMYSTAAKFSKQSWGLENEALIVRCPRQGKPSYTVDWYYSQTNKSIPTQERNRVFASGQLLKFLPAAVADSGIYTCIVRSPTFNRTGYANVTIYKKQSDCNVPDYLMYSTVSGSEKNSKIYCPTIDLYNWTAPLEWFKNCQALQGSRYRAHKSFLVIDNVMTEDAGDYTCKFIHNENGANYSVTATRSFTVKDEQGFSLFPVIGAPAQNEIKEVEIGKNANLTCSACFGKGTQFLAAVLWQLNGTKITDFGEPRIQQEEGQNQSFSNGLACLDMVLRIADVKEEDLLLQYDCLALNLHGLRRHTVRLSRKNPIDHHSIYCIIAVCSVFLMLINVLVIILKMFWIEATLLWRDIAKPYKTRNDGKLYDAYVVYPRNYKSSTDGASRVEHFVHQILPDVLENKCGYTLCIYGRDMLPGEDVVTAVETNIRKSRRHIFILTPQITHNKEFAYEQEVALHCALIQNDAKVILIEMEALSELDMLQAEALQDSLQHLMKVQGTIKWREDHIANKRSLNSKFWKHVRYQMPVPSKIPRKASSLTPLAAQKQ
An asterisk follows results filed as active; i = inactive.

SMILES	ST2 inh
Cc1ccc(Nc2nc(-c3ccc([N+](=O)[O-])cc3)cs2)cc1C	33.0%*
N#C/C(=C\c1cc2c(cc1Br)OCO2)c1nc2ccccc2[nH]1	i
COc1ccc(C(=O)C2CCCN(C(=O)c3cccc(-c4ccccc4)c3)C2)cc1OC (configuration not stated)	i
COc1ccc(/C=C2/OC(=O)c3c2cc(C)[nH]c3=O)cc1OC	i
CCc1ccc(C(=O)c2c[nH]c3ccc(F)cc3c2=O)cc1	42.0%*
CCc1ccccc1NC(=O)CCCn1nc([N+](=O)[O-])c(Cl)c1C	i
COc1cccc(Nc2cc(C)nc3ccc(Cl)cc23)c1	i
COCCc1nc(Cn2cnnc2)no1	i
Cc1nc2c(sc3cc([N+](=O)[O-])cc(Sc4ccccc4)c32)c(=O)n1C	i
CC(=O)c1cccc(N2CN=c3s/c(=C\c4cccnc4)c(=O)n3C2)c1	i
CN(C)CCOC(=O)c1ccc2c(c1)OCCO2	i
Cc1c(C#N)c2ccccc2n1CC(=O)NCC1CCCO1 (configuration not stated)	i
O=C(CN1C(=O)/C(=C\c2ccc(Cl)cc2)Sc2ccccc21)N1CCCCC1	41.0%*
CC(NC(=O)c1ccccc1C(=O)NC(C)c1ccccc1)c1ccccc1 (configuration not stated)	i
COc1ccccc1NC(=O)C(Cc1ccccc1)N1C(=O)c2ccccc2C1=O (configuration not stated)	i
COc1ccc(NC2=C(N(C)C)C(=O)c3ccccc3C2=O)cc1	44.0%*
CCOc1ccc(N=c2scc(-c3ccc(C)cc3)n2C)cc1	43.0%*
COc1ccc(-c2csc(NC(=O)C3CC=CCC3C(=O)O)n2)cc1 (configuration not stated)	i
COc1ccc(N2C(=O)C(O)=CC2(OC)c2ccccc2)cc1 (configuration not stated)	45.0%*
CC(=O)NC(C(N)=O)C(SCc1ccccc1)c1c[nH]c2ccccc12 (configuration not stated)	i
CN1C(=O)N(CCc2ccccc2)C(=O)C12CCN(Cc1ccc(-c3ccccc3)cc1)CC2	i
CCCCN(CC)C(=O)c1cccc(OC)c1	i
CCN(CC)[C@H]1[C@@H]2OC[C@@H](O2)[C@@H](NC(=O)Nc2ccccc2)[C@@H]1O	i
CCOc1cc2c(cc1OCC)C(c1ccc(OC)c(OC)c1)OC(=O)C2 (configuration not stated)	i
COc1nccnc1-c1cccc(CN2CCOCC2)c1	i
SMILES	ST2 inh
COc1ccc(Cl)cc1NC(=O)C(Cc1ccccc1)N1C(=O)C2C3C=CC(C3)C2C1=O (configuration not stated)	i
N#C/C(=C\c1ccc(O)c(O)c1)C(=O)Nc1ccccc1	i
COc1cc(/C=C2\SC(N3CCCCC3)=NC2=O)cc(OC)c1OC	i
COc1ccc(Cl)cc1N(CC(=O)NCC1CCCO1)S(=O)(=O)c1ccccc1 (configuration not stated)	i
Cc1ccc(Nc2cc(C)nc(Nc3ccc(NC(=O)C4CCCCC4)cc3)n2)cc1	30.0%*
Cc1ccc(-c2coc3cc4oc(=O)cc(C)c4cc23)cc1	i
FC(F)(F)Oc1ccc(-c2noc([C@@H]3Cc4nc[nH]c4CN3)n2)cc1	i
c1c2c(cc3sc(N4CCCC4)nc13)OCCO2	i
O=C(CCC1CCCN(C(=O)C2(c3ccc(Cl)cc3)CCC2)C1)NC1CC1 (configuration not stated)	i
CCn1c2ccccc2c2cc(NC(=O)CSc3cc(=O)n(C)c4ccccc34)ccc21	i
Cc1c(C(=O)NCc2ccccn2)oc2ccc(S(=O)(=O)N3CCC(C)CC3)cc12	i
Cc1ccc(C)n1-c1ccc(C(=O)O)c(C(=O)O)c1	88.0%*
O=C(Nc1ccc(-c2nc3ncccc3o2)cc1)c1cccnc1	i
COc1ccc(N=c2scc(-c3ccc(I)cc3)n2CCO)cc1	55.0%*
COc1ccc2nc(SCc3ccc(C)cc3)[nH]c2c1	i
COCCN1C(=O)CC(CC(=O)N2CCCC(c3cccc(C)c3)C2)(c2ccccc2OC)C1=O (configuration not stated)	i
COc1ccccc1NC(=O)CSc1nc2c(cc1C#N)CCCCC2	i
COC[C@H](C)Nc1nc(CCN)nc2sc(C)c(C)c12	i
COc1ccc(NC(=O)N2C[C@@H]3C[C@H](C2)c2ccc(NS(=O)(=O)c4cccc(F)c4)c(=O)n2C3)cc1	i
O=C(Nc1ccc2ncsc2c1)c1cccc(CN2CCCC(O)C2)c1 (configuration not stated)	i
Brc1ccc(Nc2nc(-c3ccccn3)cs2)cc1	i
N#Cc1nc(COc2ccc(Cl)cc2)oc1N1CCN(Cc2ccccc2)CC1	57.0%*
CCN(CC)c1ccc(NC(=O)Cc2ccccc2)cc1	36.0%*
O=C(O)C1CCCCC1C(=O)Nc1ccc(S(=O)(=O)Nc2nccs2)cc1 (configuration not stated)	i
CCOC(=O)C1(Cc2cccc(OC)c2)CCN(Cc2cnc(N(C)C)s2)CC1	i
SMILES	ST2 inh
CC(=O)N1c2ccccc2N=C(c2ccccc2)CC1c1ccccc1 (configuration not stated)	i
O=C(NC(c1ccco1)C(F)(F)F)c1coc(Cn2cnc3ccccc32)n1 (configuration not stated)	i
COc1cc(C2C(C(=O)OC3CCCCC3)=C(C)Nc3ncnn32)cc(OC)c1OC (configuration not stated)	i
Cc1cc(Nc2ccc(O)cc2)c2cc(Cl)ccc2n1	i
Cc1ccc(Cl)cc1NC(=O)c1cc2c(=O)n3cccc(C)c3nc2s1	i
CCNc1ccnc(N2CCCC(CCC(N)=O)C2)n1 (configuration not stated)	i
COc1cc(/C=C2\C(=O)Nc3ccc(Br)cc32)cc(OC)c1O	i
C=CCOc1ccc(/C=C2/SC(N3CCOCC3)=NC2=O)cc1	i
Cc1cc(NC2CCCCC2)nc(-c2ccccc2O)n1	i
O=C1CCC(C(=O)N2CCCCCCC2)CN1CCc1ccccc1 (configuration not stated)	i
O=C(NC[C@H]1O[C@@H](CO)[C@@H](O)[C@H]1N1CCN(c2ccccc2)CC1)c1cccc(F)c1	92.0%*
CN(C)c1ccc(CN2CCc3ccccc3C2)cc1	31.0%*
Oc1ccccc1C1=Nc2ccccc2N=C(c2ccccc2)C1	i
CC(=O)Nc1cccc(NC(=O)Nc2cccc(Cl)c2)c1	i
Nc1ccc(Cl)c2c1C(=O)c1ccccc1C2=O	42.0%*
CCOC(=O)C(CC)Sc1nc2c(c(=O)[nH]c(=O)n2C)n1C (configuration not stated)	i
CCc1ccccc1NC(=O)c1ccccc1[N+](=O)[O-]	i
COc1ccc(-c2noc([C@@H]3C[C@H](NS(=O)(=O)c4ccc(C)cc4)CN3C)n2)cc1	i
O=[N+]([O-])c1cc(C(F)(F)F)ccc1N1CCN(c2ccc([N+](=O)[O-])c3cccnc23)CC1	45.0%*
C=CCSc1nnc2n(C)c(=O)c3c(n12)-c1ccccc1CC31CCCCC1	38.0%*
O=[N+]([O-])c1ccc(-c2cn3ccsc3n2)cc1	i
COCCN[C@H]1[C@@H]2OC[C@@H](O2)[C@@H](NCc2ccc(-c3ccccc3)cc2)[C@@H]1O	36.0%*
Cc1cc(-c2ccccc2)c(C#N)c(N)n1	i
CCOC(=O)C1(CC2CCCCO2)CCN(C(=O)C#Cc2ccccc2)CC1 (configuration not stated)	i
CNC(=O)CN1C(=O)/C(=C/c2ccccc2F)Sc2ccccc21	i
CC1CCCC(NC(=O)c2ccc(Cn3c(=O)[nH]c4ccsc4c3=O)cc2)C1C (configuration not stated)	i

Compound activity: PubChem, Paczesny and Yang Labs, IUPUI and University of Michigan
